Screening results deposited in PubChem by Center for Chemical Genomics, University of Michigan.
This is one part of a sample in which hits are shown more often than they occur.
Dicer inh – inhibitors of Dicer pre-microRNA processing, primary screen, biochemical, cat-ELCCA, chemiluminescence | Endoribonuclease Dicer (Homo sapiens), Q9UPY3 | 47,000 tested, 6% active | cat-ELCCA pre-miR-21 Dicer processing; stronger effect = higher value | z-score at 25 µM | AID 1347074, 2019; in the data active means z-score above about 3, passing the limit was not always enough;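 further: plate controls were vehicle for no effect and no enzyme for full effect; higher signal means more uncleaved substrate so more Dicer inhibition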
* marks the source's active call; other numbers are inactive results.

SMILES | Dicer inh
Cc1ccc(N2C(=O)CC(N3CCN(Cc4ccc5c(c4)OCO5)CC3)C2=O)cc1Cl (centres undefined) | -0.83
Nc1cc(=O)n(Cc2ccccc2)c(=O)n1-c1ccccc1 | 0.82
CCCOC(=O)Nc1sc2c(c1C(=O)OCC)CCCC2 | 0.6
CS/C(N)=N/N=C(\C)c1ccc(Br)cc1 | -0.84
COCCn1c2c(c(=O)[nH]c1=O)C(c1cccc(OC)c1)C1=C(N2)c2ccccc2C1=O (centres undefined) | -1.4
O=c1cc(-c2ccccc2)oc2ccc(-c3nn[nH]n3)cc12 | 0.08
CN1CCc2nc3sc(C(=O)c4ccc(Cl)cc4)c(N)c3cc2C1 | -3.4
CCCCCCn1c(C(C)O)nc2ccccc21 (centres undefined) | -0.51
COc1cc2ncnc(N3CCCC3)c2cc1OC | -1.3
O=C1OC(c2ccccc2)(c2ccccc2)c2ccccc21 | -0.69
CCOC(=O)/C(C#N)=C/c1cn(-c2ccccc2)nc1-c1ccc(Cl)cc1 | 0.29
O=S(=O)(CCN(Cc1cccs1)C(=S)Nc1cccc(F)c1)c1ccc(Cl)cc1 | -1.9
O=C(O)c1cccc2cccc(Sc3cccc4cccc(CO)c34)c12 | -0.86
Oc1ccc(Cl)cc1C(c1c[nH]c2ccccc12)c1c[nH]c2ccccc12 | 4.3*
Fc1ccc(C2=NN(C(=S)NCc3ccccc3)CCC2)cc1 | 1.4
CSc1sc(C#N)c2c1/C(=N/OC(=O)c1ccc(Cl)cc1)CCC2 | -2.4
COc1cc2c(cc1OC)C(c1ccccc1)=NC1(CCCC1)C2 | 2.7
CNC(=S)NNS(=O)(=O)c1ccc(C)cc1 | -0.39
Clc1ccccc1-c1nnc2sc(/C=C/c3ccccc3)nn12 | 1.3
Cc1nccn1CC(=O)N1c2ccccc2Sc2ccccc21 | 5.5*
CCOC(=O)c1ccc(Oc2ncc(C(F)(F)F)cc2Cl)cc1 | 0.5
Cc1cc(C)cc(-c2nc(-c3ccccc3)no2)c1 | 4.7*
COc1cccc(C2Nc3nonc3NC3=C2C(=O)CC(C)(C)C3)c1 (centres undefined) | -1.4
CC(C)C(=O)N1c2ccccc2NC2=C(C(=O)CC(C)(C)C2)C1c1cccc(Cl)c1 (centres undefined) | 1.5
O=c1c(Cl)c(N2CCOCC2)cnn1-c1c(Cl)cc(C(F)(F)F)cc1Cl | -0.62
SMILES | Dicer inh
CC12CN3CC(C)(CN(C1)C3c1cc(Br)ccc1O)C2 (centres undefined) | 0.72
COc1cc(OC)c(C2Nc3cccc4cccc(c34)N2)c(OC)c1 | 1.8
CC(C)n1cnc2cc(NCc3ccco3)ccc21 | -0.27
Cc1ccc2ccc(C(Nc3ccccn3)c3ccc(Br)cc3)c(O)c2n1 (centres undefined) | 5.7*
CCOC(=O)c1c(O)c2ccccc2n(C)c1=O | 0.14
Cc1cc(C)c(NC(=S)NCCCN2CCOCC2)c(C)c1 | 1.1
O=C(Nc1c(-c2ccccc2)nc2ccc(Cl)cn12)c1ccco1 | 1.3
COc1cccc(-c2nnc(SCc3ccccc3C)o2)c1 | -1.1
O=C1C=CC(=O)C2C3c4ccccc4C(c4ccccc43)C12 (centres undefined) | -0.17
CC(CN1CCOCC1)OC(=O)C1c2ccccc2Oc2ccccc21 (centres undefined) | -1.1
O=C1CC(Cc2ccccc2)C(=O)N1c1ccncc1 (centres undefined) | -0.5
CCCOc1ccccc1C1C(C(=O)OCC)=C(C)Nc2nnnn21 (centres undefined) | -0.59
COc1cc2nc(NC(C)=O)sc(=O)c2cc1OC | 3.6*
Cc1nc(-c2cccs2)sc1NC(=O)O/N=C(\N)c1ccc(Cl)cc1 | 1.8
COc1ccc(-c2nnc3c4cnn(-c5ccccc5)c4ncn23)cc1 | 0.08
O=C(NC(=S)Nc1ccccc1Cl)c1ccccc1 | 2.7
CCOC(=O)c1sc(SC)c2c1CCC=C2 | -1.4
CSc1nnc(-c2ccc(S(=O)(=O)Oc3ccc(Cl)cc3)s2)n1C | 0.38
CC(C)(C)C(=O)CSc1nnc(-c2cnccn2)s1 | -0.62
CCC12CN3CC(CC)(CN(C1)C3c1ccccc1F)C2=O (centres undefined) | 1.4
O=C(Nc1ccccc1)OC1CCSC1 (centres undefined) | 1.2
O=C(c1nn2c(c1Cl)NC(c1ccco1)CC2C(F)(F)F)N1CCN(c2ccccc2)CC1 (centres undefined) | 5.3*
CC1CC(=O)Nc2ccccc2N1S(=O)(=O)c1ccc(-c2ccccn2)s1 (centres undefined) | -0.94
CCC(=O)Oc1ccc2nc(-c3ccc(C)c(C)c3)oc(=O)c2c1 | -2.7
COc1cc(C2c3c(oc4ccccc4c3=O)C(=O)N2Cc2ccccc2Cl)ccc1O (centres undefined) | 3.2*
SMILES | Dicer inh
CCOc1ccc(S(=O)(=O)N2CCSC2c2cc(OC)ccc2OC)cc1 (centres undefined) | 4.8*
COc1ccc(OC(=O)N2CCOCC2)cc1 | 5*
COC(=O)c1sc(Br)c(Br)c1OC(=O)c1ccc(Cl)cc1Cl | -0.05
Cc1ccc(Nc2nc(-c3c(C)nc4ccccn34)cs2)cc1 | 3
CSc1ccc(CN2CCN(CC3CC=CCC3)CC2)cc1 (centres undefined) | 1.2
CCc1ccc(S(=O)(=O)N(C(=O)c2cccnc2)c2ccc3oc(=O)sc3c2)cc1 | 6.2*
COC(=O)c1ccc2nsnc2c1 | 3.8*
COc1cccc(C2Nc3ccc(C)cc3-c3cc(C)nn32)c1O (centres undefined) | 3*
NC(=Nc1ccccc1)SCc1ccc([N+](=O)[O-])cc1 | -1.4
CCOC(=O)c1c(C)n(-c2ccc(N(C)C)cc2)c2ccc(OCC(N)=O)cc12 | 4.6*
Cc1nn(-c2ccccc2)nc1C(=O)ONC(=O)c1ccccc1 | -0.38
Cn1c(-c2ccccc2)cnc1NCc1cccc(Br)c1 | 4.4*
CCOC(=O)c1ccc2nc(/N=C/NOC(=O)c3cccs3)sc2c1 | 0.05
Cc1ccc(S(=O)(=O)NC2=NCN(CCc3ccccc3)CN2)cc1 | -1.2
O=C1CC(c2ccccc2)Sc2nc(-c3ccc(F)cc3)nn21 (centres undefined) | -0.47
Cc1ccc(-c2nnc(SCc3ccc(F)cc3)o2)cc1 | -0.07
O=C(CSc1nc2ccccc2nc1N1CCOCC1)NCc1cccs1 | 3*
O=C(CCSc1nc(-c2ccc3c(c2)OCO3)cc(C(F)(F)F)n1)N1CCOCC1 | 0.03
CCOc1ccc(/C(O)=C2/C(=O)C(=O)N(CCCOC)C23C(=O)N(C)c2ccccc23)cc1 (centres undefined) | 2.5
Cc1ccc(C2Nn3c(C)nnc3SC2C(=O)Nc2cc(Cl)ccc2C)cc1 (centres undefined) | 2.2
O=C1c2cccc3c(N4CCOCC4)ccc(c23)C(=O)N1c1cccc(O)c1 | 0.21
CC1(C)CC(=O)C2=C(C1)Nc1ncnn1C2c1cccc(O)c1 (centres undefined) | -0.16
O=C(Nc1ccc(Cl)cc1)OC(CSc1ccccn1)CSc1ccccn1 | 0.12
CC1=C(C(=O)OC2CCCCC2)C(c2cccc(Cl)c2)C2=C(CCCC2=O)N1 (centres undefined) | 1.2
COc1ccc(Br)cc1C1C(C(=O)OC2CCCCC2)=C(C)NC2=C1C(=O)CCC2 (centres undefined) | 2.8
CC(C)NC(=O)NNC(=O)c1ccc[nH]1 | -1.1
O=C(c1nn2c(C(F)(F)F)cc(-c3ccccc3)nc2c1Br)N1CCOCC1 | -0.52
CCSc1nnc2c(n1)OC(c1cccc(O)c1Cl)Nc1ccccc1-2 (centres undefined) | 0.27
C#CCSc1n[nH]c(-c2cc(Cl)cc(Cl)c2)n1 | -1.3
C=C(C)CC1N(c2ccccc2C)C(=O)C2C(C(=O)O)C3C=CC21O3 (centres undefined) | -0.78
